Screen size: about 410,000 compounds; about 7,200 (1.8%) were called active. A call without a number means that no potency is given here. Roughly 7% stayed inconclusive and do not appear here. Only a selection was taken, and actives are over-represented in it overall. Unmarked numbers belong to inactive results. The call rests on the fitted dose curve; in most records, active means well fitted activation curve with a large enough effect; inconclusive means small, poorly fitted or top-dose-only effect, or another doubt; inactive means no such curve, though single readings can be large or run the other way.
Potency means the concentration at half of the fitted maximal effect.

This experiment in a line: qHTS of TDP-43 Inhibitors. Further: nearly all actives have a fitted effect of over 50% in size. The following applies: TDP-43 expressing yeast growth rescue, BacTiter-Glo, 24 h; series mostly up to 46.1 µM. The text has this:
The goal of this project is to identify new chemical probes capable of reversing the toxicity associated with TDP-43 which is associated with frontotemporal lobar degeneration and amyotrophic lateral sclerosis. These compounds will provide a complementary approach to deciphering the tangled mechanisms of toxicity and protection that we have uncovered through genome-wide genetic screens and are beginning to uncover in a large-scale proteomics analysis with mass spectroscopy.
To this end, a miniaturized assay was developed to be screened against the Molecular Libraries Small Molecule Repository (MLSMR) to discover TDP-43 inhibitors. Please note that in the set-up this yeast-based assay compounds that inhibit as TDP-43, have a read-out as activators.
NIH Chemical Genomics Center [NCGC]
NIH Molecular Libraries Probe Centers Network [MLPCN]
Assay Submitter (PI): Susan Lindquist, Whitehead Institute/MIT
Dispense 2.5 microL yeast galactose medium per 1536-well plate, pin compound, dispense 2.5 microL TDP-43 expressing yeast in galactose medium at OD600=0.02 (pregrown in raffinose medium to mid-log phase) per well, incubate for 24 hr at 30 deg C, and cell growth will be measured using 5 microL of Bactiter/Glo reagent to entire plate and read using Luminescence Protocol in ViewLux.
For orientation: qHTS replaces the single test concentration by a dilution series.
Consider `CN1CCN(C2(CNC(=O)COc3ccc(C(C)(C)C)cc3)CCCCC2)CC1`, for which the Potency result was “inactive”. As to `CCn1cc(C(=O)N2CCN(c3cc(Cl)ccc3C)CC2)c(=O)c2cc(S(=O)(=O)N3CCCC3)ccc21`, the Potency entry is “inactive”. The same measure, in the same setting: next, `CCC(=O)N1CCc2cc(CNS(=O)(=O)c3ccc(Br)s3)ccc21`: 11.2 µM (active); `Cc1ccc(CSc2nc3cccnc3n2Cc2ccc(C(=O)NC3CC3)cc2)cc1`: “inactive”. `CCOC(=O)C1CCCN(C(=O)c2ccc(-n3ccc4ccccc43)s2)C1` (stereo not given): the Potency result was “inactive”. Regarding `CCOC(=O)c1cc2c(ccn2C)n1CC(=O)N1CCC(C)CC1`, the Potency is 35.5 µM (active).

As to `CCOCCCNC(=O)c1c(NC(=O)Cc2coc3c(C)c(C)ccc23)sc2c1CCC2`, the Potency entry was “inactive”. The same measure, in the same setting: next, `COc1ccc(Br)cc1CNC(=O)c1cc(=O)[nH]c2ccc(S(=O)(=O)N3CCCC3)cc12`: “inactive”; `CC(C)c1cccc(C(C)C)c1Nc1cn[nH]c1`: 3.98 µM (active); `O=C(c1ccco1)n1nc(-c2ccc(Cl)cc2)nc1NCc1ccccc1`: “inactive”. In the case of `COc1ccc(-c2onc(C)c2C)cc1S(=O)(=O)NCC1CCN(Cc2cccc(F)c2)CC1`, the Potency result was “inactive”.

For `Cc1nn(-c2ccccc2)c(Cl)c1C(=O)Nc1ccccc1`, the Potency was 11.2 µM (active).

Turning to `Cc1ccc(-c2nnc(SCc3ccccc3C)o2)cc1`, the Potency result was “inactive”. Same read-out and setting: then `Cn1c(=O)n(Cc2c(F)cccc2Cl)c(=O)c2c1nc1n2CCN1c1ccc(F)cc1`, with “inactive”; and `COc1ccc2[nH]c3ccc(OC)cc3c2c1`, with 8.91 µM (active); and `COc1ccccc1N1CCN(C(=O)CSc2ncnc3c2cnn3-c2ccc(C)c(C)c2)CC1`, with “inactive”.

`CCOc1ccc(CCNC(=O)c2ccc3c(c2)sc2nc(-c4ccc(F)cc4)cn23)cc1OCC`: the Potency result is “inactive”. On the same count and under the same terms, next, `COc1ccc([C@H]2CC(=O)C=C(c3ccc(CO)cc3)C2)cc1`: “inactive”; `O=C(Nc1ccc2c(c1)OCO2)C1CC(c2c(F)cccc2Cl)=NO1` (stereo not given): 10 µM (active). Consider `COc1ccc([C@H]2CC(=O)C=C(/C=C/c3ccccc3)C2)cc1`, for which the Potency result is “inactive”. In the case of `COc1ccc(NC(=O)CSc2nccn2C2CCCC2)cc1OC`, the Potency entry is “inactive”.

For the compound `CCn1c(=O)cc(OCC(=O)Nc2cc(Cl)c(OC)cc2OC)c2ccccc21`, the Potency entry was “inactive”.

In the case of `CCCCn1c(=S)[nH]c2ccccc2c1=O`, the Potency was 14.1 µM (active). The same measure, in the same setting: then `CCCCS(=O)(=O)c1oc(-c2cccs2)nc1S(=O)(=O)c1ccccc1`, with “inactive”; and `Cc1ccc2nc(CN3CCN(S(=O)(=O)c4ccc(C)c(C)c4)CC3)oc2c1`, with “inactive”; and `CCOc1ccccc1CNCc1c(C(=O)O)c(C)n(Cc2ccc(C)cc2)c1C`, with “inactive”. Same read-out and setting: next, `COc1cccc(N2C(=O)CC(N3CCN(S(=O)(=O)c4ccccc4)CC3)C2=O)c1` (stereo not given): “inactive”; `COc1cccc(CNC(=O)c2ccc3c(c2)sc2nc(-c4cccc(OC)c4)cn23)c1`: “inactive”. `COc1ccc(NC(=O)C2Cc3c(-c4ccc(Cl)cc4)ccnc3O2)cc1` (stereo not given): the Potency is 14.1 µM (active). For the compound `COc1ccc(NC(=O)c2ccc3nc(CCc4ccccc4)oc3c2)c(OC)c1`, the Potency result was “inactive”. For `Cc1csc(NC(=O)CSc2nnc(-c3cccnc3)o2)n1`, the Potency result was “inactive”.

With `COc1cccc(Cn2c(CNS(=O)(=O)c3ccc(Cl)s3)nc3cccnc32)c1`, the Potency entry was “inactive”. With `CCC(=O)N1N=C(c2ccc(OC)cc2)CC1c1cn(-c2ccccc2)nc1-c1cccs1` (stereo not given), the Potency result is “inactive”. Still for that read-out and setting: next, `C[C@@H]1NS(=O)(=O)c2cc(Cl)ccc2O[C@@H]1c1ccccc1`: 17.8 µM (active); `O=C(CSc1oc(-c2ccccc2)nc1S(=O)(=O)c1ccc(Br)cc1)NC1CCCCC1`: “inactive”.

As for `Cc1nc2nc3c(cn2n1)C(=O)CC(c1ccccc1)C3` (stereo not given), the Potency entry was “inactive”. On to `O=S(=O)(Cc1ccc(Cl)cc1Cl)c1ccc(Cl)cc1`, for which the Potency entry was “inactive”. Still for that read-out and setting: then `Cc1ccc(S(=O)(=O)c2nc(-c3ccco3)oc2SCC(=O)Nc2ccc(F)cc2)cc1`, with “inactive”. Regarding `CCc1ccccc1N1CC(c2nc3ccccc3n2CCCCOc2ccccc2)CC1=O` (stereo not given), the Potency result is “inactive”. For the compound `CCOC(=O)C1CCN(CCC(=O)Nc2cccc(C)c2)CC1`, the Potency entry was “inactive”. On the same count and under the same terms, then `COc1cc(NC(=O)Cn2nc(-c3ccc(C)c(C)c3)ccc2=O)cc(OC)c1`, with “inactive”. The same measure, in the same setting: then `Cc1[nH]c2ccccc2c1C(c1ccccc1)c1cccs1` (stereo not given), with 25.1 µM (active); and `COc1ccc(S(=O)(=O)N2CCOCC2)c(C)c1C`, with “inactive”.

As for `CC(=O)Nc1cc(-c2ccccc2F)cn2c(-c3cccc(C(F)(F)F)c3)cnc12`, the Potency was 31.6 µM (active). On to `O=C1CC(c2ccc(F)cc2F)c2cc3c(cc2N1)OCO3` (stereo not given), for which the Potency result was “inactive”. With `CCCN(CCC)CCNC(=O)c1ccc2c(c1)NC(=O)C(CS(=O)(=O)Cc1cccc(Br)c1)N2` (stereo not given), the Potency result is “inactive”. For `O=C(Nc1ccccc1N1CCCC1)c1ccc(F)c(S(=O)(=O)N2CCOCC2)c1`, the Potency entry was “inactive”. `CCC1CCCCN1C(=S)NC(=O)c1ccco1` (stereo not given): the Potency result was “inactive”. For `Cc1ccc(-n2c(=O)c3cccnc3n2CC(=O)Nc2ccccc2C(F)(F)F)cc1C`, the Potency entry was “inactive”. With `CCOC(=O)c1ccc(N2C(=O)CC(Sc3nc(O)c(CC)c(=O)[nH]3)C2=O)cc1` (stereo not given), the Potency result was “inactive”. Same read-out and setting: then `O=c1[nH]c2cc(Br)ccc2n2cccc12`, with 10 µM (active); and `Cc1ccc(CN2CC(N3CCC(Cc4ccccc4)CC3)CS2(=O)=O)cc1` (stereo not given), with “inactive”.

For `CCCCN(C(=O)CSCC(=O)Nc1ccc(OC)cc1)c1c(N)n(CCC)c(=O)[nH]c1=O`, the Potency result was “inactive”. For `CCOC(=O)c1c(NC(=O)c2cc(CC)on2)sc(C(C)=O)c1C`, the Potency result is “inactive”. On the same count and under the same terms, next, `Cc1ccc(N2CC(c3nnc(Cc4ccccc4Cl)o3)CC2=O)cc1` (stereo not given): “inactive”. Still for that read-out and setting: next, `Cc1ccc(-c2cnc(C3CC3)o2)cc1S(=O)(=O)Nc1cccc(C)c1C`: “inactive”; `CC(=O)N1CCc2cc(S(=O)(=O)NC(Cc3ccccc3)C(=O)NCc3ccc(C)cc3)ccc21` (stereo not given): “inactive”; `Cc1nc2cc(C(F)(F)F)ccc2n1CCNc1nc(-c2cc(Cl)c(N)c(Cl)c2)cs1`: 22.4 µM (active). On the same count and under the same terms, then `COc1ccc(NC(=O)N2CCCn3nc(C)cc32)cc1OC`, with “inactive”; and `CCNC(=O)c1cc2n(n1)CCCN(Cc1ccc(C)cc1)C2=O`, with “inactive”. In the case of `COc1ccc(C)cc1Nc1nc2ccccc2c2nnc(C)n12`, the Potency result was “inactive”. In the case of `CC1CCN(c2nc3ccc(C(=O)N4CCN(c5ccccc5)CC4)cc3s2)CC1`, the Potency entry is “inactive”. Consider `CCOC(=O)Cn1c(=O)n(C2CCCCC2)c2nc(-c3cccc(OC)c3)nc(C(N)=O)c21`, for which the Potency entry is “inactive”. `Cc1ccccc1N(C(=O)CNC(=O)c1cccs1)C(C(=O)NC1CCCC1)c1ccncc1` (stereo not given): the Potency entry is “inactive”. Consider `O=C(Nc1nc2ccc(F)cc2s1)c1nc(SCc2ccccc2F)ncc1Cl`, for which the Potency result is “inactive”. On the same count and under the same terms, next, `N/C(=N\OC(=O)N1c2ccccc2Sc2ccccc21)c1ccc(Br)cc1`: “inactive”; `CCOC(=O)c1ccc(NC(=O)c2csc3c2CCCCC3)cc1`: 20 µM (active). Same read-out and setting: then `CCn1c(SCC(=O)Nc2ccccc2F)nc2c(c1=O)SC(C)C2` (stereo not given), with 35.5 µM (active); and `O=C(Nc1ccc(OC(F)(F)F)cc1)C1CCCN(S(=O)(=O)c2ccc(Br)s2)C1` (stereo not given), with “inactive”.

As for `NC(=O)CSc1c[nH]c2ccccc12`, the Potency result was “inactive”. For `O=C(CCn1c(=O)c2sccc2n(Cc2ccc(F)cc2)c1=O)NCc1ccc2c(c1)OCO2`, the Potency entry was “inactive”. For the compound `CCOc1ccc(CNC(=O)c2ccc3c(c2)nnn3C2CCCC2)cc1`, the Potency result was “inactive”. Same read-out and setting: next, `CCCC(=O)Nc1ccc(NC(=O)c2sc3ccccc3c2Cl)cc1`: “inactive”; `O=Cc1c(Cl)cccc1Cl`: “inactive”; `CCC1=Nc2cc(C(=O)NCCCOC(C)C)ccc2Sc2ccc(C)cc21`: “inactive”. As to `Cn1nnnc1SCCCNCc1ccc(Cl)cc1`, the growth rescue (activation) is 7.89% [at 9.22 µM]. Consider `Cc1c(NC(=O)c2cc(=O)c3ccccc3o2)c(=O)n(-c2ccccc2)n1C`, for which the Potency result was “inactive”. Same read-out and setting: next, `COc1cccc(C(O)c2nc3ccccc3n2C)c1` (stereo not given): “inactive”; `CCOC(=O)c1cccc(NC(=O)CCn2nnc3ccccc32)c1`: “inactive”; `CC(=O)Nc1cccc(-c2ccnc3c2CC(C)(C(=O)NCc2ccccc2)O3)c1` (stereo not given): “inactive”. Consider `CCOC(=O)c1ccc(NC(=O)c2nc(SCc3ccc(F)cc3)ncc2Cl)cc1`, for which the Potency entry was “inactive”.

Take `Cc1ccccc1-n1nc(SCC(=O)O)sc1=S`: the Potency entry is “inactive”. For the compound `COc1cc2nc(NCC(C)c3ccccc3)n3nc(-c4ccccc4)nc3c2cc1OC` (stereo not given), the Potency result was “inactive”.

As for `COc1ccc(C(=O)c2oc3ccccc3c2NC(=O)COc2cccc(C)c2)cc1`, the growth rescue (activation) was 9.29% [at 9.22 µM].

Regarding `COc1ccc(C)cc1S(=O)(=O)Nc1cccc(Cl)c1Cl`, the Potency result is “inactive”. On to `Cc1nnc(NCc2ccccc2)c2c1nnn2Cc1ccc(F)cc1`, for which the Potency result was “inactive”. As for `COc1cccc(CNC(=O)c2ccc3c(c2)N(Cc2ccc(C(F)(F)F)cc2)C(=O)c2ccccc2S3)c1OC`, the Potency result is “inactive”. Same read-out and setting: then `CCOc1cccc(NC(=O)c2ccc(F)c(S(=O)(=O)N(CC)c3cccc(C)c3)c2)c1`, with “inactive”. `CC1Cc2ccccc2N1C(=O)CSc1nnc(C2CC2)n1C` (stereo not given): the growth rescue (activation) was 1.9% [at 9.22 µM].

On to `COc1ccccc1-c1cc2nc(NCc3cccc(Cl)c3)ccn2n1`, for which the Potency was 17.8 µM (active). Still for that read-out and setting: next, `COCc1nc2ccccc2n1Cc1ccccc1Br`: 20 µM (active); `CCN(CC)C(=O)Oc1ccc(Br)cc1C(=O)Nc1ccc(F)c(Cl)c1`: “inactive”.

Turning to `CCOc1ccc(OCC)c(NC(=O)c2cc(C)nc3c2c(C)nn3-c2cccc(Cl)c2C)c1`, the growth rescue (activation) was 19.8% [at 9.22 µM]. Consider `CCN(CCCNC(=O)c1cc(Nc2ccc(OC)cc2)nc2ccccc12)c1cccc(C)c1`, for which the Potency entry is “inactive”. For `Cc1ccccc1S(=O)(=O)NC(=O)C1(C)CCN1C(=O)C1(c2ccccc2)CCCC1` (stereo not given), the Potency was 35.5 µM (active). Same read-out and setting: then `COC(=O)c1c(NC(=O)C(C)Oc2ccc(Cl)c(C)c2)sc(C)c1C` (stereo not given), with “inactive”; and `O=C(CSc1ccc(-c2ccccn2)nn1)Nc1ccccc1`, with 28.2 µM (active); and `CCOc1ccc(N(CC)C(=O)c2noc3c2COc2ccc(C)cc2-3)cc1`, with “inactive”.

Take `CN1C(=O)c2[nH]nc(-c3ccc(F)cc3)c2C1c1ccccn1` (stereo not given): the Potency result is “inactive”. `COc1ccccc1CCC(=O)NNC(=O)c1ccncc1`: the Potency result is “inactive”.

The record behind these values is PubChem BioAssay AID652104 (National Center for Advancing Translational Sciences (NCATS), 2013).
